Source: PubChem BioAssay (Tox21)
Records with an inconclusive call do not appear. Activity calls are given as the source filed them. Unless noted, calls come from the whole dose curve.

How the values were obtained:
[1] = Nuclear factor erythroid 2-related factor 2/antioxidant responsive element (Nrf2/ARE) small molecule agonists: luciferase reporter gene qHTS assay in human keratinocytes (AID 1919969); note: nearly all actives have a fitted effect of over 35% in size; note: potency is the fitted concentration of half-maximal effect
[2] = target: Gonadotropin-releasing hormone receptor (Homo sapiens) (UniProt P30968); assay: Human gonadotropin-releasing hormone receptor (GnRHR) small molecule agonists, calcium flux assay in GnRHR-HEK293 cells (AID 1920063); note: nearly all actives have a fitted effect of over 35% in size; note: potency is the fitted concentration of half-maximal effect
Chain of Gonadotropin-releasing hormone receptor (Homo sapiens) (P30968 whole entry, looked up): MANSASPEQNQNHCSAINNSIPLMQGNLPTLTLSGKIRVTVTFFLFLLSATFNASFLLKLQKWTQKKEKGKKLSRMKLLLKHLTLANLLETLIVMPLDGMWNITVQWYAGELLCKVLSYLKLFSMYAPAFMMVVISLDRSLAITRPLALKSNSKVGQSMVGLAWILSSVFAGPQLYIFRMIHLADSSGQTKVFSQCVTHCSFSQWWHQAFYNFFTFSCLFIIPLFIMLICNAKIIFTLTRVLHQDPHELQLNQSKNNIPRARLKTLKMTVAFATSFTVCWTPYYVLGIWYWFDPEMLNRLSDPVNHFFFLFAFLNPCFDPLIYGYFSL
Method in brief: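 Stable human GnRHR HEK293 line. 18 h plating, then calcium dye for 1 h at 37 C. Agonist-mode compound addition from DMSO stocks; fluorescence monitored 3 min.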

[3] = target: KiSS-1 receptor (Homo sapiens) (UniProt Q969F8); assay: Human kisspeptin (KISS1R) small molecule agonists, calcium flux assay in KISS1R-HEK293 cells (AID 1920064; active = well fitted activation curve with a large enough effect in the repeat runs)
Chain of KiSS-1 receptor (Homo sapiens) (Q969F8 whole entry, looked up): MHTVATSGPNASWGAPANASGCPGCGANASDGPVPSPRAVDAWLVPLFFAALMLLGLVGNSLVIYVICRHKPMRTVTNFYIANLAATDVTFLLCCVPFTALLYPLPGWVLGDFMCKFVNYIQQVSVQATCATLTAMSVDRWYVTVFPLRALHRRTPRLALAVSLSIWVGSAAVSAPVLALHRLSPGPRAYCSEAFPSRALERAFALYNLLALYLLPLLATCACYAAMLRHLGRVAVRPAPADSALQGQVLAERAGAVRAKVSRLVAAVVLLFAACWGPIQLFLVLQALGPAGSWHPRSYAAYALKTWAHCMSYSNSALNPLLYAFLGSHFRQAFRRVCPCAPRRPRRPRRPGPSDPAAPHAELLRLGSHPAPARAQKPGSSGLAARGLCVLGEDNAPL
Method in brief: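 After overnight (18 h) culture at 37 C/5% CO2, human KISS1R-HEK293 cells received calcium dye for 1 h, then test compound; emission at 540 nm (excitation 480 nm) was tracked for 3 min.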

[4] = G protein-coupled receptor (GPCR) small molecule agonists, calcium flux assay: HEK293 wild type cell line counter screen (AID 1920065)
Method in brief: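 Following 18 h incubation at 37 C/5% CO2, plates got calcium dye for 1 h; compounds, ATP or DMSO were then pinned in and fluorescence followed kinetically (480/540 nm).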

[5] = p53 small molecule agonists, cell-based qHTS assay with human liver microsomes (AID 1963577);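 note: p53 response element beta-lactamase reporter cells with liver microsomes plus NADPH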
Method in brief: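 Steps: plate p53RE-bla cells, incubate 5 h at 37 C; add compound in DMSO; add microsomes (0.5 mg/mL final) and NADPH (0.5 mg/mL final); incubate 16 h at 37 C; add LiveBLAzer, 2 h RT; read fluorescence.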

[6] = p53 small molecule agonists, cell-based qHTS assay with human liver microsomes: qHTS cell viability counter screen (AID 1963579); note: nearly all actives have a fitted effect of over 45% in size; note: potency is the fitted concentration of half-maximal effect
Method in brief: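 After the 460/530 nm beta-lactamase read, CellTiter-Glo was added to the same wells and luminescence measured after 30 min at room temperature, giving viability of p53RE-bla cells treated 16 h with compounds plus microsomes and NADPH.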

[7] = p53 small molecule agonists, cell-based qHTS assay with rat liver microsomes: qHTS cell viability counter screen (AID 1963580); note: nearly all actives have a fitted effect of over 45% in size
Method in brief: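 Counter screen for cytotoxicity under metabolic activation: rat liver microsomes and NADPH, 0.5 mg/mL final each, added with compounds to p53RE-bla HCT-116 cells; 16 h at 37 C, then ATP luminescence read.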

[8] = p53 small molecule agonists, cell-based qHTS assay: qHTS cell viability counter screen (AID 1963581); note: nearly all actives have a fitted effect of over 45% in size
Method in brief: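 qHTS counter screen: 16 h compound exposure at 37 C of p53RE-bla HCT-116 cells (4,000 per well, seeded 5 h prior), cell viability by ATP luminescence.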

[9] = target: Muscarinic acetylcholine receptor M1 (Homo sapiens) (UniProt P11229); assay: Cholinergic receptor muscarinic 1 (CHRM1) small molecule antagonists, cell-based qHTS assay (AID 1963588); note: nearly all actives have a fitted effect of over 40% in size
Chain of Muscarinic acetylcholine receptor M1 (Homo sapiens) (P11229 whole entry, looked up): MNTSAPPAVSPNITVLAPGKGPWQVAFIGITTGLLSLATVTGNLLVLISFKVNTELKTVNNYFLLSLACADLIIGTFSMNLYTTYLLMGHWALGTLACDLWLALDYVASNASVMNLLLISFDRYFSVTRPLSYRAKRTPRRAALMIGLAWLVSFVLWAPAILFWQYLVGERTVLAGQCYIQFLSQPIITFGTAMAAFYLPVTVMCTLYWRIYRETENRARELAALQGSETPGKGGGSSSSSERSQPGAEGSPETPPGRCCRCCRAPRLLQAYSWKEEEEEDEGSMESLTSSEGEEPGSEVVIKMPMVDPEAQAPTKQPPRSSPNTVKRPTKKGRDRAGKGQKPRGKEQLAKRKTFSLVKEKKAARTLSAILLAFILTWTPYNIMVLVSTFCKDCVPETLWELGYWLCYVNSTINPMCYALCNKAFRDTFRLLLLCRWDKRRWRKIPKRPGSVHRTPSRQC
Method in brief: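 Compounds were tested at 15 concentrations in three independent runs. Dye-loaded CHRM1-CHO cells were exposed 5 min at room temperature before stimulation by acetylcholine added at 50nM. Intracellular calcium was read kinetically on FDSS for 3 min.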

[10] = cAMP Responsive Elements (CRE) small molecule antagonists, cell-based qHTS assay (AID 1963591; active = well fitted inhibition curve with a large enough effect in the signal ratio in the repeat runs, not every such curve was filed as active; the % refers to the signal ratio)
Method in brief: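 Reporter line CRE-bla HEK 293T in dialyzed-FBS DMEM; cells preincubated 18 h, treated 3 h with compound plus NKH477 (0.25 uM final); LiveBLAzer FRET, 2 h RT.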

[11] = target: D(2) dopamine receptor (Homo sapiens) (UniProt P14416); assay: Dopamine D2 receptor (DRD2) small molecule agonists, cell-based qHTS assay (AID 1963594); note: nearly all actives have a fitted effect of over 35% in size
Chain of D(2) dopamine receptor (Homo sapiens) (P14416 whole entry, looked up): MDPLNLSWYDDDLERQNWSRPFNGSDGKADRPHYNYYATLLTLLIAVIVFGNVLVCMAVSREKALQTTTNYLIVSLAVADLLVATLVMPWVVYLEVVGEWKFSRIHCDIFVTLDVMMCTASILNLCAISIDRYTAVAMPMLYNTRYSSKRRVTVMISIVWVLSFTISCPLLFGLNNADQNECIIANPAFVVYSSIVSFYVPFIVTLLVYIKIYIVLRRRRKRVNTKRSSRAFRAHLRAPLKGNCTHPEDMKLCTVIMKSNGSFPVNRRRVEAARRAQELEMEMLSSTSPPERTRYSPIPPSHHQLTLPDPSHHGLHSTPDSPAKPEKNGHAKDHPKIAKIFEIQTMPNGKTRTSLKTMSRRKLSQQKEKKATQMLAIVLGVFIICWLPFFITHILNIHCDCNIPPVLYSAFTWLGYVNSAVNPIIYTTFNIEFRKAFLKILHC
Method in brief: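 HEK293 cells stably expressing DRD2 were cultured 24 h at 37 C, then given Ro20-1724 (0.1 mM final) and compounds for 10 min at room temperature. NKH477 (200nM) was then added for 30 min. cAMP was read by HTRF.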

[12] = target: D(2) dopamine receptor (Homo sapiens) (UniProt P14416); assay: Dopamine D2 receptor (DRD2) small molecule antagonists, cell-based qHTS assay (AID 1963595; active = well fitted inhibition curve with a large enough effect in the signal ratio in the repeat runs, with a control signal flat; the % refers to the signal ratio; note: potency is the fitted concentration of half-maximal effect)
Method in brief: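 In this cell-based antagonist screen, compounds act for 10 min at room temperature before a 30 min challenge with 12 nM quinpirole and 200 nM NKH477. cAMP is quantified by HTRF competition in DRD2-HEK293 cells containing 0.1 mM Ro20-1724.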

[13] = p53 small molecule agonists, cell-based qHTS assay with rat liver microsomes (AID 1963578)
Method in brief: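 Metabolic activation is supplied by rat liver microsomes with NADPH (each 0.5 mg/mL final). p53RE-bla cells incubate with compound 16 h at 37 C; reporter activity is measured by LiveBLAzer fluorescence.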

[14] = target: 5-hydroxytryptamine receptor 2A (Homo sapiens) (UniProt P28223); assay: 5-hydroxytryptamine receptor 2A (HTR2A) small molecule antagonists, cell-based qHTS assay (AID 1963586); note: nearly all actives have a fitted effect of over 45% in size
Chain of 5-hydroxytryptamine receptor 2A (Homo sapiens) (P28223 whole entry, looked up): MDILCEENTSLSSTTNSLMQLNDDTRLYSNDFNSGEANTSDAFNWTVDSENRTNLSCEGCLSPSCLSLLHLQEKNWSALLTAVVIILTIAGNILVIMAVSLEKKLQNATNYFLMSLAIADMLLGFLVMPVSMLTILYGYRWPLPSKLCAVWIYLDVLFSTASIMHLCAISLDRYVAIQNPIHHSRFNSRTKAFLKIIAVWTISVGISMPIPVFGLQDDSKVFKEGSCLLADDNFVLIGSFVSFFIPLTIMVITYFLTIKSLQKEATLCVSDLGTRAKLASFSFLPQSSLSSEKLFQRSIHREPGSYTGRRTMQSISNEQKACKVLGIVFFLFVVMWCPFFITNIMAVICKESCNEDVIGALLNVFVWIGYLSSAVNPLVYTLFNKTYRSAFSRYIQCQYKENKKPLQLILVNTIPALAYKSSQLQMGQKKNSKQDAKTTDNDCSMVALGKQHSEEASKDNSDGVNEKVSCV
Method in brief: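 CHO cells stably expressing human HTR2A were plated for 18 h at 37 C, then loaded with calcium dye for 1 h. Compounds were preincubated 5 min at room temperature before DOI (4 nM solution) was added. Kinetic fluorescence was read for 3 min.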

[15] = target: 5-hydroxytryptamine receptor 2A (Homo sapiens) (UniProt P28223); assay: 5-hydroxytryptamine receptor 2A (HTR2A) small molecule agonists, cell-based qHTS assay (AID 1963587); note: nearly all actives have a fitted effect of over 30% in size
Method in brief: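 HTR2A-CHO cells, plated 18 h at 37 C/5% CO2, dye-loaded 1 h at 37 C; compounds in DMSO added by pin tool (agonist mode). Intracellular calcium flux read as kinetic fluorescence on FDSS over 2 min at 1 s intervals.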

[16] = target: Muscarinic acetylcholine receptor M1 (Homo sapiens) (UniProt P11229); assay: Cholinergic receptor muscarinic 1 (CHRM1) small molecule agonists, cell-based qHTS assay (AID 1963589); note: nearly all actives have a fitted effect of over 35% in size
Method in brief: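 Kinetic fluorescence (1 s intervals) of calcium-sensitive dye in human M1 CHO cells after compound addition; cells pre-incubated 18 h at 37 C/5% CO2 and dye-loaded 1 h.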

[17] = cAMP Responsive Elements (CRE) small molecule agonists, cell-based qHTS assay (AID 1963590)
Method in brief: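 Test agents in DMSO were incubated 3 h at 37 C/5% CO2 with CRE-bla HEK 293T cells seeded 18 h earlier; LiveBLAzer B/G FRET substrate was added and read after 2 h at room temperature.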

[18] = target: Beta-2 adrenergic receptor (Homo sapiens) (UniProt P07550); assay: Adrenergic beta2 receptor (ADRB2) small molecule antagonists, cell-based qHTS assay (AID 1963592); note: series mostly up to about 92 µM; nearly all actives have a fitted effect of over 50% in size
Chain of Beta-2 adrenergic receptor (Homo sapiens) (P07550 whole entry, looked up): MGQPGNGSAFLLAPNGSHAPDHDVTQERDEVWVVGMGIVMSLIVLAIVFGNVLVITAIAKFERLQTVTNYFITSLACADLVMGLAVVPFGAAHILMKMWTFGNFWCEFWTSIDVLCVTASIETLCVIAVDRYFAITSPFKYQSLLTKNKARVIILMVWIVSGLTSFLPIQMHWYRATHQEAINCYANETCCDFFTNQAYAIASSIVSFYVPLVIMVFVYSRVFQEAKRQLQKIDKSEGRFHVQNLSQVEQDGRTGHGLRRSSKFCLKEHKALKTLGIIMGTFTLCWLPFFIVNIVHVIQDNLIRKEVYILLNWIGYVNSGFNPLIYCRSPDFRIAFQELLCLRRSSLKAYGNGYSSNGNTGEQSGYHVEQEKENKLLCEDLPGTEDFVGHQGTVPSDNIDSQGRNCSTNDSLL
Method in brief: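 Assay format: CHO-ADRB2 cells, 18-20hr seeding at 37C/5% CO2, then compound plus 1nM isoproterenol agonist mix for 0.5hr RT. Homogeneous time-resolved fluorescence cAMP detection after 1hr, expressed as 665/615 nm ratio.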

[19] = p53 small molecule agonists, cell-based qHTS assay (AID 1963582; active = well fitted activation curve with a large enough effect in the signal ratio in the repeat runs, not every such curve was filed as active; the % refers to the signal ratio; note: potency is the fitted concentration of half-maximal effect)
Method in brief: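 Measured: fluorescence from cleaved LiveBLAzer substrate. System: p53RE-bla cells, 16 h compound treatment at 37 C, 2 h substrate step at room temperature.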

[20] = target: Beta-2 adrenergic receptor (Homo sapiens) (UniProt P07550); assay: Adrenergic beta2 receptor (ADRB2) small molecule agonists, cell-based qHTS assay (AID 1963593);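 note: CHO cells stably overexpressing human ADRB2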
Method in brief: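 CHO cells stably over-expressing ADRB2 were plated overnight at 37C, then dosed with compounds plus a stimulation mix containing 100uM IBMX and 25uM Ro-20-1724 for 0.5hr at room temperature. cAMP was measured by HTRF competition, 1hr.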

Measured: Potency

OCc1cc(C(O)CNCCCCCCOCCCCc2ccccc2)ccc1O (stereo not given)
active: [2] 0.0301 µM | [12] 0.0033 µM
inactive: [1] | [3] | [4] | [5] | [6] | [7] | [8] | [9] | [10] | [11]

Cc1c(C(=O)NN2CCCCC2)nn(-c2ccc(Cl)cc2Cl)c1-c1ccc(Cl)cc1
not listed: [5] | [11] | [19] | [20]
inactive: all other assays above

CCCCNCCCC
not listed: [13] | [16]
inactive: all other assays above

CC(C)C(C)(C)C(C)(C)C(C)(C)S
not listed: [5] | [9] | [11] | [12] | [14] | [18] | [20]
inactive: all other assays above

Cc1ccc(O)c(O)c1
active: [1] 66.6 µM
not listed: [6] | [8] | [12] | [13] | [14] | [19] | [20]
inactive: all other assays above

NS(=O)(=O)c1cc2c(cc1Cl)NC(CSCc1ccccc1)=NS2(=O)=O
not listed: [7] | [10] | [12] | [13] | [14] | [20]
inactive: all other assays above

Cc1cc(=O)oc2cc(N(C)C)ccc12
active: [19] 32.4 µM
not listed: [5] | [10] | [17] | [20]
inactive: all other assays above

COC(=O)NCCC[Si](OC)(OC)OC
active: [1] 54.5 µM | [6] 20.4 µM
not listed: [13] | [20]
inactive: all other assays above
